High-throughput results deposited in PubChem BioAssay by National Center for Advancing Translational Sciences (NCATS).
HEK cytotox = cytotoxic compounds in HEK 293 cells; Potency, µM (top dose mostly 115 µM), without a hit: at the highest dose activity change, negative = cytotoxicity, actives largely listed as inhibitors; 94,000 compounds, 6.6% hits; HEK 293 viability, ATP luminescence (CellTiter-Glo), 48-72 h; AID 1345083; also: nearly all actives have a fitted effect of over 60% in size
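HEK 293 seeded at 250 cells/well receive compound via pintool. After 48 or 72 hr at 37 degree Celsius, 5% CO2 and 95% humidity, CellTiter-Glo is dispensed and luminescence read following 10 min at room temperature.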
SNCA viab count = reduces viability of HEK-293 SNCA reporter cells; HEK-293-SNCA-luc viability, GF-AFC fluorescence, 24 h; Potency, µM (highest dose often 57.1 µM), inactives show at the top dose activity change, negative = cytotoxicity, hits mostly cytotoxic; 150,000 compounds, 0.12% hits; AID 1671193;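 also: 0% = DMSO-treated cells and -100% = medium-only wells without cells; nearly all actives have a fitted effect of over 30% in size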
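HEK-293-SNCA-luc cells (1500/well) plated 24 h, then exposed 24 h to a dilution series; GF-AFC added 30 min at 37C, fluorescence 405/540 nm; normalised to medium-only and DMSO wells, Hill fit.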
NIH3T3 tox = kills NIH 3T3 cells; Potency, µM (top dose mostly 96.7 µM), inactives show at the highest dose activity change, negative = cytotoxicity, most hits filed as inhibitors; NIH 3T3 viability, CellTiter-Glo ATP luminescence, 48-72 h; 94,000 compounds, 4.3% hits; also: nearly all actives have a fitted effect of over 55% in size
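Mouse fibroblast NIH 3T3 cells, 400 per well, received compound via pintool and were incubated for 48 or 72 hr prior to CellTiter-Glo ATP luminescence measurement.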
FLuc inh = Photinus pyralis luciferase inhibition | purified P. pyralis luciferase, luminescence, biochemical | P08659 | Potency, µM (doses to about 115 µM), hits mostly inhibitors | 76,000 compounds, 2.5% hits | AID 1347043; also: nearly all actives have a fitted effect of over 65% in size
Target sequence (P08659 whole entry, looked up): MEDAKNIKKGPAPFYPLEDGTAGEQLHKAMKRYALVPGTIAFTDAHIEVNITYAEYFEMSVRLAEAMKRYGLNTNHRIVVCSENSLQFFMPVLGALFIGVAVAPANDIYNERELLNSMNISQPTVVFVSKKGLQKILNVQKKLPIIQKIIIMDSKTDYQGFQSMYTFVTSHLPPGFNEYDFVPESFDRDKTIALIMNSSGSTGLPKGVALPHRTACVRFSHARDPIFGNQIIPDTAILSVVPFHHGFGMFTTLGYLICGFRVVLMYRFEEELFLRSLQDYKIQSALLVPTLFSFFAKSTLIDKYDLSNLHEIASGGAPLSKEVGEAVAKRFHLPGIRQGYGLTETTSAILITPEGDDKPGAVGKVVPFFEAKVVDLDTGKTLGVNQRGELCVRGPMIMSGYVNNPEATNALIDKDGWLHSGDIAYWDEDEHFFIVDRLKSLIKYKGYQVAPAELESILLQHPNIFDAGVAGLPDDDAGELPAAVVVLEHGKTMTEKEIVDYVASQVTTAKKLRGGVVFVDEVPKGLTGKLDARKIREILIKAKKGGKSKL
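FLuc 10nM, D-luciferin 10uM, ATP 10uM, Mg acetate 10mM, Tris acetate pH 7.5, Tween/BSA; cpd qHTS; enzyme added last; CCD luminescence.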
hNpr1 antagonist = human Npr1 receptor antagonism; Potency, µM (series often up to 46.3 µM), for the others: top-dose activity change, negative = inhibition, usual class: inhibitors; HEK293 hNpr1 GloSensor cGMP, ANP-stimulated luminescence; 76,000 compounds, 1.6% hits; P16066; calls by dose curve; also: nearly all actives have a fitted effect of over 60% in size
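Compound pre-incubated 30 min at room temperature on GloSensor-loaded HEK293 cells stably carrying hNpr1 and the pGS-40F cGMP biosensor. Stimulation uses hNppA at 0.1 nM final; luminescence is taken at baseline and 20 min post-agonist.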
SNCA expr inh = reduces expression of the alpha-synuclein gene; Potency, µM (series often up to 57.2 µM), for inactives: at the highest dose activity change, negative = inhibition, most hits filed as inhibitors; HEK-293 SNCA-luciferase knock-in, luminescence, 24 h; 140,000 compounds, 0.17% hits;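 also: plate controls were DMSO cells for no effect and cell-free wells for full effect; nearly all actives have a fitted effect of over 45% in size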
* marks the source's active call; other numbers are inactive results; i = inactive; ? = inconclusive; . = not tested or not shown; [ ] = remark or other dose. A selection: hits, their analogues and other compounds. The true share with any hit is near 7.2%. Unless noted, calls follow the shape of the dose curve; as a rule, active = well fitted curve in the direction sought with a large enough effect; inconclusive = small, poorly fitted or top-dose-only effect, or another doubt; inactive = no such curve, though single readings can be large; an effect the other way counts as inactive or inconclusive. Unless noted, % is scaled to controls: 0 for no effect and ±100 for the full control effect; potency is read from the fitted curve at half-maximal effect.

SMILES	HEK cytotox	SNCA viab count	NIH3T3 tox	FLuc inh	hNpr1 antagonist	SNCA expr inh
CN1CCN(C(=O)CC2CCCN(c3cnn(CC4CC4)c(=O)c3)C2)CC1 (configuration not stated)	11%	3%	-6%	i	3%	0%
Cc1ccccc1-c1nccn2c(C3CN(Cc4ccc(O)cc4)C3)ncc12	?	0%[87.6 µM]	79µM*	i	4%[70.6 µM]	11%[87.6 µM]
C=CCc1ccccc1OCCN(C)Cc1ccc(S(C)(=O)=O)cc1	40µM*	5%	?	i	-13%	-12%
CCN1Cc2cc(F)ccc2N(CC(O)COc2ccccc2)CCC1=O (configuration not stated)	?	.	-28%	.	.	.
C=C1[C@H](OC(C)=O)[C@H]2[C@@H](OC(=O)c3ccccc3)[C@@H](C)C[C@]2(O)[C@@H](OC(C)=O)[C@H](C)/C=C/C(C)(C)C(=O)[C@H](OC(C)=O)[C@H]1OC(C)=O	.	-15%[23.9 µM]	.	.	.	.
COc1ccccc1CN1CCNc2cc(-c3ccccc3)ncc2C1	?	?	?	?	-3%[70.6 µM]	22%[87.6 µM]
C=CCOc1cc(C)c2c(c1C)[C@H](O)C([C@H](C)C(=O)N(C)Cc1ccccc1)CC2 (some centres not stated)	?	-2%[87.6 µM]	71µM*	i	-5%[70.6 µM]	-6%[87.6 µM]
Cn1c(=O)n(-c2ccc3c(c2)OCO3)c2nc(-c3ccc(Cl)cc3)nc(C(N)=O)c21	.	1%	.	.	.	32µM*
CC(C)CCNC(=O)CCC1CCCN(S(=O)(=O)c2cccc(F)c2)C1 (configuration not stated)	45µM*	1%	?	.	.	-1%
O=C1CC2(CCN(Cc3ccc(C(F)(F)F)cc3)CC2)Oc2ccccc21	25µM*	-19%	?	i	?	-25%
O=C(Nc1cccc(-n2cccn2)c1)C1CCCN1C(=O)CCn1cccn1 (configuration not stated)	-6%	-4%	-8%	i	0%	?
COC(=O)c1ccc(NC(=O)c2cnc(-c3ccc(C)cc3)nc2-c2ccncc2)cc1	0%	-28%	-3%	i	-21%	-20%
CN1CCN(C(=O)CN[C@@H]2C[C@H]2c2ccc(OCc3ccccc3)cc2)CC1	.	2%	.	.	.	.
COc1cccc(-c2cc(C(=O)N3CCC(Cc4ccccc4)CC3)c3cnn(C)c3n2)c1	45µM*	.	?	.	.	.
Cc1nnc2ccc(N3CCN(C(=O)NC4CCCC4)CC3)nn12	-16%	.	-23%	.	.	.
O=[S+]1([O-])NCC2(CCCN(Cc3cccc(C(F)(F)F)c3)C2)Oc2ncccc21 (configuration not stated)	?	-3%	-28%	.	.	-16%
O=C(COc1ccccc1)N1CCC(c2n[nH]c(=O)n2Cc2ccc(F)cc2)CC1	?	-10%	28µM*	i	0%	-9%
O=C(c1ccc(Cl)cc1)N1CCC2(CC1)OCC(C(=O)N1CCCC1)N2C(=O)c1ccccc1 (configuration not stated)	-10%	-28%	-13%	i	-1%	8%
O=C(NCc1cccnc1)c1cc(-c2ccccc2F)cc2c1OCCN2Cc1cccnc1	?	?	?	i	-22%	-6%
Cc1ccc(S(=O)(=O)N2CCN(C3CCN(Cc4ccccn4)C3=O)CC2)c(C)c1 (configuration not stated)	-17%	1%	-22%	i	3%	11%
CC(C)(C)OC(=O)N1CC(Nc2ccc(Oc3ccccc3)cc2)C1	89µM*	4%	?	.	.	15%
Cc1ccc(-n2c(C3CCN(C(=O)c4ccc(F)c(F)c4)CC3)n[nH]c2=O)cc1	12%	-11%	10µM*	i	2%	19%
COCCN(C)C(=O)C(C)(C)Oc1nn(Cc2cccc(Cl)c2)c2ccccc12	89µM*	-22%[87.6 µM]	79µM*	i	-22%[70.6 µM]	-27%[87.6 µM]
COC1CCCN(c2cc(-c3ccc(Cl)cc3)nc3c(C)noc23)C1 (configuration not stated)	56µM*	3%[87.6 µM]	?	i	1%[70.6 µM]	?
CO[C@H]1C(=O)N(C2CCN(C(=O)C3CCCC3)CC2)[C@H]1c1ccncc1	2%	12%	-22%	i	4%	1%
SMILES	HEK cytotox	SNCA viab count	NIH3T3 tox	FLuc inh	hNpr1 antagonist	SNCA expr inh
Cc1noc(C)c1-c1cc2c(cc(C)n2C)c(-c2cccc([S+](C)(=O)[O-])c2)n1	?	5%[87.6 µM]	14µM*	i	-17%[70.6 µM]	55%[87.6 µM]
N#Cc1ccc(CN2CCC3(COc4ccccc4C(=O)N3)C2)cc1 (configuration not stated)	63µM*	11%[87.6 µM]	32µM*	i	?	-12%[87.6 µM]
Cc1ncc(C(=O)N2CCC3(CC(=O)NC3=O)C2)c(-c2ccccc2)n1 (configuration not stated)	-1%	2%	0%	i	3%	-1%
COc1ccc(OCC2CC3(CCCCC3)CN2S(C)(=O)=O)cc1 (configuration not stated)	?	-11%	?	.	.	0%
CC(C)C[C@@H]1N[C@H](C(=O)NCCOc2ccccc2)Cc2c[nH]c3cccc1c23	?	?	28µM*	i	-29%[70.6 µM]	?
COc1ccc(-c2cc(-c3cnn(C)c3)cn3cncc23)cc1	?	-14%[87.6 µM]	35µM*	i	-18%[70.6 µM]	-27%[87.6 µM]
O=C(NCC1Cn2cccc2CN1Cc1ccccc1)c1ccc2cc[nH]c2c1 (configuration not stated)	79µM*	2%	?	i	-12%	29%
O[C@H]1CC[C@@H](Cc2cc(-c3ccccc3)on2)O[C@@H]1CNC1CCNCC1	?	5%[87.6 µM]	-28%[174 µM]	i	-4%[70.6 µM]	162%[87.6 µM]
COc1ccc(NC(=O)c2ccc3c(c2)C2(CCN(C)C2)CN3Cc2ccccc2)cc1 (configuration not stated)	71µM*	4%[87.6 µM]	50µM*	i	-4%[70.6 µM]	-7%[87.6 µM]
CS(=O)(=O)c1ccc(CN2CCOC[C@H]2c2ncc(-c3ccc(Cl)cc3)[nH]2)cc1	-30%[172 µM]	-22%[87.6 µM]	?	i	-10%[70.6 µM]	-8%[87.6 µM]
COc1ccc(OC)c(CN2CCNc3cnc(Nc4ccccc4)cc3C2)c1	71µM*	-27%[87.6 µM]	?	i	-17%[70.6 µM]	-7%[87.6 µM]
Oc1ccccc1CN1CCNc2cc(Nc3cccnc3)ncc2C1	63µM*	-14%[87.6 µM]	?	?	-7%[70.6 µM]	15%[87.6 µM]
COc1ccc(NC(=O)c2cc3sc(C)c(CN4CCCCC4)c3[nH]2)cc1OC	?	-24%	40µM*	i	-5%	28%
Cn1cccc1CN1CCCC2(C1)C(=NC1CCCCC1)NC(=O)N2c1cc(F)cc(F)c1 (configuration not stated)	?	-2%	?	.	.	?
